# Reference: the supplement of paper PMC9694430
# Counter-ions that a name gives are not always drawn.
# Tested on: LOC_OS02G45750-cb003
# Assay: thermal shift delta Tm vs DMSO control; higher = stronger stabilization (binding)
# Conditions: 12.5 µM; protein concentration 2 µM
# In short: (§1)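 Thermal shift values come from differential scanning fluorimetry on purified rice kinase domains made in E. coli, with melting temperatures obtained from Boltzmann fits. Samples of 19.5 μl held 2 μM kinase, 100 mM potassium phosphate pH 7.5, 150 mM NaCl, 10% glycerol, 5 × SYPRO Orange and compound in DMSO, and were heated from 25°C to 95°C at 0.05°C/s. Each shift is a triplicate mean relative to the DMSO-only protein sample.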
# 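Note: purified Escherichia coli-expressed rice kinase domain construct.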
row,SMILES,thermal shift delta Tm [°C]
1,Cc1cc(NC(=O)c2cccc(NC(=O)/C=C/CN(C)C)c2)ccc1Nc1nccc(-c2cccnc2)n1,3.5
2,Nc1nccc(Oc2ccc(NC(=O)c3c[nH]cc(-c4ccc(F)cc4)c3=O)cc2F)c1Cl,1.54
3,COc1ccc(/C=C/C(=O)C2(C(=O)/C=C/c3ccc(OC)c(OC)c3)CCCCC2)cc1OC,1.45
4,CC(C)CC(=O)Nc1n[nH]c2c1CN(C(=O)C1CCN(C)CC1)C2(C)C,0.62

# Tested on: LOC_OS02G54510-cb004
# Assay: as above
# Conditions: 12.5 µM; protein concentration 2 µM
# In short: as §1
row,SMILES,thermal shift delta Tm [°C]
1,CCn1c(=O)c(-c2ccc(-c3cncs3)cc2Cl)cc2cnc(Nc3ccc(N4CCN(C)CC4)cc3)nc21,0.43
2,CNC(=O)c1cccc(-c2ccc3c(N4CCOC[C@@H]4C)nc(N4CCOC[C@@H]4C)nc3n2)c1 [Vistusertib (AZD2014)],0.04
3,CC(C)S(=O)(=O)c1ccc2nccc(Nc3ccc4scnc4c3)c2c1,0.89
4,Cn1cc(-c2ccc3ncc(Cc4ccc5ncccc5c4)n3n2)cn1,0.06
5,N#Cc1ccc2ncnc(NCCc3ccccc3)c2c1 [Senexin A],0.03
6,O=C1NC(=O)/C(=C/c2ccc3nccc(-c4ccncc4)c3c2)S1,0.51
7,Cn1cnc2c(F)c(Nc3ccc(Br)cc3F)c(C(=O)NOCCO)cc21,0.05
8,Cc1cc(Nc2ncc(Cl)c(Nc3ccccc3S(=O)(=O)C(C)C)n2)c(OC(C)C)cc1C1CCNCC1 [Ceritinib (LDK378)],0.09
9,Cc1nc2ccc(-n3ncc(C(=O)c4cc5ccccc5[nH]4)c3N)cc2[nH]1,4.14
10,C=C[C@@](C)(/C=C/c1ccc(O)cc1)CCC=C(C)C [Bakuchiol],-0.05
11,"C=CC(=O)Nc1cccc(Nc2nc(Nc3ccc(N4CCN(C(C)=O)CC4)cc3OC)ncc2C(F)(F)F)c1 [Rociletinib (CO-1686, AVL-301)]",0.29
12,"CCCS(=O)(=O)Nc1ccc(F)c(C(=O)c2c[nH]c3ncc(-c4ccc(Cl)cc4)cc23)c1F [Vemurafenib (PLX4032, RG7204)]",1.86
13,COc1cc(OC)c(C=C2C(=O)Nc3ccccc32)c(OC)c1,0.07
14,CCN(CC)CCCC(C)Nc1nc(C)cc(Nc2ccc3nc(C)cc(N)c3c2)n1 (stereo not given),0.18
15,CN1CC(O)C2=C/C(=N/NC(N)=O)C(=O)C=C21 (stereo not given) [Carbazochrome],0.29
16,Cc1cc(Nc2cc(N3CCN(C)CC3)nc(/C=C/c3ccccc3)n2)n[nH]1,2.74

row,SMILES,thermal shift delta Tm [°C]
1,Cc1ccc(NC(=O)Nc2cc(C(F)(F)F)ccc2F)cc1Nc1ccc2c(c1)NC(=O)/C2=C\c1ccc[nH]1,-0.12
2,CO[C@H]1C[C@@H]2CC[C@@H](C)[C@@](O)(O2)C(=O)C(=O)N2CCCC[C@H]2C(=O)O[C@H]([C@H](C)C[C@@H]2CC[C@@H](O)[C@H](OC)C2)CC(=O)[C@H](C)/C=C(\C)[C@@H](O)[C@@H](OC)C(=O)[C@H](C)C[C@H](C)/C=C/C=C/C=C/1C [Rapamycin (Sirolimus)],0
3,C[S+]([O-])c1ccc(-c2nc(-c3ccc(F)cc3)c(-c3ccncc3)[nH]2)cc1 (stereo not given),0.81
4,CO[C@H]1CC[C@H](N2C(=O)CNc3ncc(-c4ccc(C(C)(C)O)nc4)nc32)CC1,-0.17
5,O=C(Nc1ccccc1C(=O)NC1CCCCNC1=O)c1cc2ccccc2s1 (stereo not given),0.07
6,CCN1CCN(Cc2ccc(-c3cc4c(N[C@H](C)c5ccccc5)ncnc4[nH]3)cc2)CC1,0.94
7,Cc1cnc(NC(=O)Nc2cc(Br)c(C)cc2OC[C@@H]2CNCCO2)cn1,0.18
8,Cc1ccc(NC(=O)c2ccc(CN3CCN(C)CC3)cc2)cc1Nc1nccc(-c2cccnc2)n1 [Imatinib Mesylate (STI571)],0.16
9,NC(=O)c1ccc(N(C(N)=O)c2c(F)cccc2F)nc1-c1ccc(F)cc1F,-0.06
10,Cc1nc(-c2cn3c(n2)-c2ccc(-c4cnn(C(C)(C)C(N)=O)c4)cc2OCC3)n(C(C)C)n1 [Taselisib (GDC 0032)],0.17
11,COc1cc(N2CCC(N(C)C)CC2)ccc1Nc1ncc(Cl)c(Nc2ccccc2P(C)(C)=O)n1,0.23
12,COc1cc2c(Nc3ccc(NC(=O)c4ccccc4)cc3)ncnc2cc1OCCCN1CCOCC1,0.37
13,CNC(=O)c1cc(Oc2ccc(NC(=O)Nc3cc(C(C)(C)C)nn3-c3ccc4ncccc4c3)c(F)c2)ccn1 [Rebastinib (DCC-2036)],6.64
14,CC(C)(CO)n1cc(C(=O)c2cncc(NC(=O)Cc3ccc(Cl)cn3)c2)c2cnc(N)nc21,0.19
15,CS(=O)(=O)N1CCN(Cc2cc3nc(-c4cccc5[nH]ncc45)nc(N4CCOCC4)c3s2)CC1 [Pictilisib (GDC-0941)],0.25
